Structures are written as SMILES. Several values for one entry are separate records, joined by “and”; a condition that tells them apart may be missing. Identical values can stand only once. Results filed as inconclusive are left out. A structure can be active in one record and inactive in another. Activity calls are given as the source filed them. Unless noted, the call rests on the fitted dose curve.

These results are taken from PubChem BioAssay (Tox21).
Potency means the concentration at half of the fitted maximal effect.

Test system in one test: not listed separately
Briefly: qHTS assay to identify small molecule agonists of the AP-1 signaling pathway - cell viability counter screen (AID 1159525). Further: nearly all actives have a fitted effect of over 55% in size. Conditions: ME-180 AP-1-bla cells viability, ATP luminescence, 5 h; series mostly up to 76.8 µM; viability change, negative = cytotoxic: at the top concentration. The gist of the method: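 AP-1-bla ME-180 cells in Opti-MEM with 0.5% dialyzed FBS, compound exposure 5 h at 37 C in 15-point titration. Viability read in the same wells as ATP content by CellTiter-Glo luminescence, normalised to tetra-n-octylammonium bromide and DMSO controls.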
Background: qHTS replaces the single test concentration by a dilution series.
For `CCC(Cl)C(Cl)C(Cl)CC(Cl)C(Cl)C(C)Cl` (configuration not stated), the “viability change, negative = cytotoxic” value was -2.99% (inactive).

With `[Cl][Au]([Cl])[Cl]`, the “viability change, negative = cytotoxic” value is -20% (inactive).

As to `CCCCCCCCCOC(=O)c1ccc(O)cc1`, the Potency is 38.3 µM (active).

For the compound `CSc1cnc(C)cn1`, the “viability change, negative = cytotoxic” value is -1.52% [at 200 µM] (inactive).

With `CC1=NC(C)OC1C` (configuration not stated), the “viability change, negative = cytotoxic” value was 10.4% (inactive).

As to `C=CC(=O)OCC(CO)(COCC(COC(=O)C=C)(COC(=O)C=C)COC(=O)C=C)COC(=O)C=C`, the Potency is 24.2 µM (active).

`CN1CCN(CCC(=O)N2c3ccccc3Sc3ccc(C(F)(F)F)cc32)CC1`: the “viability change, negative = cytotoxic” value is -10.3% [at 35.3 µM] (inactive).

As for `O=C1CCCc2c1cc1ccc3cccc4ccc2c1c34`, the “viability change, negative = cytotoxic” value is -1.08% (inactive).

Turning to `COc1cc(-c2ccc(N=C=O)c(OC)c2)ccc1N=C=O`, the “viability change, negative = cytotoxic” value is -9.34% [at 35.3 µM] (inactive).

As for `Nc1ccccc1O`, the Potency is 15.3 µM (active).

In the case of `C=CC(=O)OCC(CO)(COC(=O)C=C)COC(=O)C=C`, the Potency is 49.1 µM (active) and 49 µM (active).

Consider `Cc1cc(O)c(Cl)c(C)c1Cl`, for which the “viability change, negative = cytotoxic” value was -10.3% (inactive).

On to `Oc1ccc(N=Nc2ccccc2)cc1`, for which the “viability change, negative = cytotoxic” value is -23.6% (inactive).

Take `O=C(Nc1cccc([N+](=O)[O-])c1)c1cc2ccccc2cc1O`: the “viability change, negative = cytotoxic” value was 0.665% (inactive).

For the compound `NNc1nc(-c2ccccc2)cs1`, the “viability change, negative = cytotoxic” value was -3.8% (inactive).

Consider `c1cc(C(c2ccc(OCC3CO3)cc2)c2ccc(OCC3CO3)cc2)ccc1OCC1CO1` (configuration not stated), for which the “viability change, negative = cytotoxic” value is -3.78% (inactive).

On to `CN(C/C=C/C#CC(C)(C)C)Cc1cccc2ccccc12`, for which the “viability change, negative = cytotoxic” value was -8.99% [at 35.3 µM] (inactive).

With `CCCCCOc1ccccc1/C(=C\SC)n1ccnc1`, the “viability change, negative = cytotoxic” value is -6.45% [at 35.3 µM] (inactive).

For `C=C(C)C(=O)OCC(O)COc1ccc(C(C)(C)c2ccc(OCC(O)COC(=O)C(=C)C)cc2)cc1` (configuration not stated), the “viability change, negative = cytotoxic” value was -4.23% (inactive).

On to `CCCCCCCC/C=C\CCCCCCCCOCCO`, for which the Potency was 25.4 µM (active).

For the compound `CC[C@H]1O[C@]2(CC[C@@H]1C)C[C@@H]1C[C@@H](C/C=C(\C)C[C@@H](C)/C=C/C=C3\CO[C@@H]4[C@H](O)C(C)=C[C@@H](C(=O)O1)[C@]34O)O2`, the Potency is 21.7 µM (active).

On to `CCCCN(CCCC)C(=O)N(CCCC)CCCC`, for which the “viability change, negative = cytotoxic” value was 4.55% (inactive).

Take `CC(NN)c1ccccc1` (configuration not stated): the viability change, negative = cytotoxic was 4.35% [at 15.8 µM] (inactive).

As for `CCCCCCCCOC(=O)c1ccc(O)cc1`, the Potency is 54.8 µM (active).

For `CCN(Cc1cccnc1)C(=O)c1cccc(Cl)c1[C@]1(C)C(=O)N(Cc2ccc(OC)cc2OC)c2ccc(Cl)cc21`, the “viability change, negative = cytotoxic” value is 2.15% (inactive).

As for `N/C(=N\N=C\c1ccc(Cl)cc1)N/N=C/c1ccc(Cl)cc1`, the Potency is 13.4 µM (active).

For `COC(=O)c1cc(Cl)ccc1OC`, the “viability change, negative = cytotoxic” value was 12.3% [at 35.3 µM] (inactive).

Consider `C=C(C)C(=O)OCC[N+](C)(C)C`, for which the “viability change, negative = cytotoxic” value was -10.3% (inactive).

`CC(C)(C)C1CCC(CC2=C(O)c3ccccc3C(=O)C2=O)CC1` (configuration not stated): the “viability change, negative = cytotoxic” value was -0.598% [at 35.3 µM] (inactive).

`O=C1c2c(O)ccc(Nc3ccc(CCO)cc3)c2C(=O)c2c([N+](=O)[O-])ccc(O)c21`: the “viability change, negative = cytotoxic” value is -6.05% (inactive).

In the case of `Clc1ccc2cc3ccccc3cc2c1`, the “viability change, negative = cytotoxic” value was 0.045% (inactive).

Test system in the next test: not listed separately
Briefly: qHTS assay to identify small molecule agonists of the AP-1 signaling pathway (AID 1159526). On activation: on the % scale 0 is the no-effect control and ±100 the full control effect. Particulars: ME-180 (cervical carcinoma) AP-1-bla reporter, beta-lactamase FRET ratio, 5 h; series mostly up to 76.8 µM; activation: at the top concentration.
`CCC(Cl)C(Cl)C(Cl)CC(Cl)C(Cl)C(C)Cl` (configuration not stated): the “activation” value was 12.4% (inactive).

For `CSc1cnc(C)cn1`, the “activation” value was -0.112% [at 200 µM] (inactive).

Regarding `O=C1CCCc2c1cc1ccc3cccc4ccc2c1c34`, the Potency was 22.2 µM (active).

On to `CC(NN)c1ccccc1` (configuration not stated), for which the activation was -4.49% [at 15.8 µM] (inactive).

Take `COC(=O)c1cc(Cl)ccc1OC`: the “activation” value is 0.378% [at 35.3 µM] (inactive).

Another test deals with Retinoic acid receptor RXR-alpha (Homo sapiens) (UniProt P19793). Briefly: qHTS assay to identify small molecule agonists of the RXR signaling pathway (AID 1159527). Further: nearly all actives have a fitted effect of over 35% in size. On activation: on the % scale 0 is the no-effect control and ±100 the full control effect. Particulars: HEK293T RXRa-UAS-bla, beta-lactamase ratio, 16 h; series mostly up to 76.8 µM; activation: at the top concentration. Put shortly: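 Using 9-cis retinoic acid as the reference agonist, chemicals were tested in HEK 293T cells […] for 16 hr; substrate loading lasted 2 hr at room temperature.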
Chain of Retinoic acid receptor RXR-alpha (Homo sapiens) (P19793 whole entry, looked up): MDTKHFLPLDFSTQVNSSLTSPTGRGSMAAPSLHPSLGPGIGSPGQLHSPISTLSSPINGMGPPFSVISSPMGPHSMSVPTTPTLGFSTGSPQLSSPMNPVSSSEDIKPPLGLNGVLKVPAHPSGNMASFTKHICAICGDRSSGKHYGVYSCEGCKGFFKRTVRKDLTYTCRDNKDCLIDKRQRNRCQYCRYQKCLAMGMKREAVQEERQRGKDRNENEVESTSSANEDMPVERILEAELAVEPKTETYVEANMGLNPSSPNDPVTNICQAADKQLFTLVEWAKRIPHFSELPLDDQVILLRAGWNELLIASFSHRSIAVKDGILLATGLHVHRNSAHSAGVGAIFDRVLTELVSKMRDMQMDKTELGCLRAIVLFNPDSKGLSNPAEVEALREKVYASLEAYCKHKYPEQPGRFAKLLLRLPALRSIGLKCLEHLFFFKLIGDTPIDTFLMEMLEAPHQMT
On to `CC1=NC(C)OC1C` (configuration not stated), for which the “activation” value is 0.584% (inactive).

For `COc1cc(-c2ccc(N=C=O)c(OC)c2)ccc1N=C=O`, the “activation” value was 3.01% [at 35.3 µM] (inactive).

Regarding `Nc1ccccc1O`, the “activation” value is -7.65% (inactive).

For the compound `Cc1cc(O)c(Cl)c(C)c1Cl`, the “activation” value was -1.02% (inactive).

For the compound `NNc1nc(-c2ccccc2)cs1`, the “activation” value is -11.2% (inactive).

As to `CCCCN(CCCC)C(=O)N(CCCC)CCCC`, the “activation” value was -6.88% (inactive).

`CC(NN)c1ccccc1` (configuration not stated): the activation is -0.0243% [at 15.8 µM] (inactive).

Regarding `CCCCCCCCOC(=O)c1ccc(O)cc1`, the Potency result is “inactive”.

Regarding `COC(=O)c1cc(Cl)ccc1OC`, the “activation” value is 10.9% [at 35.3 µM] (inactive).

For the compound `C=C(C)C(=O)OCC[N+](C)(C)C`, the “activation” value was 1.14% (inactive).

As to `Clc1ccc2cc3ccccc3cc2c1`, the Potency is 54.9 µM (active).

Test system in a further test: not listed separately
Briefly: qHTS assay to identify small molecule agonists of the RXR signaling pathway - cell viability counter screen (AID 1159529; active means well fitted cell-killing curve with a large enough effect in the repeat runs; further: nearly all actives have a fitted effect of over 50% in size; on activity change, negative = cytotoxicity: on the % scale 0 is the no-effect control and ±100 the full control effect). Conditions: RXR-alpha-bla HEK293T viability, CellTiter-Glo, 16 h; series mostly up to 76.8 µM; activity change, negative = cytotoxicity: at the top concentration. Put shortly:
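Compounds dissolved in DMSO were pinned onto HEK 293T cells carrying a beta-lactamase reporter under RXR-alpha control and incubated 16 hr. Cytotoxicity was then quantified by CellTiter-Glo luminescence.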
As to `[Cl][Au]([Cl])[Cl]`, the Potency is 24.5 µM (active).

Consider `CCCCCCCCCOC(=O)c1ccc(O)cc1`, for which the Potency is 24.2 µM (active).

Turning to `CSc1cnc(C)cn1`, the “activity change, negative = cytotoxicity” value was 12.1% [at 200 µM] (inactive).

Turning to `CC1=NC(C)OC1C` (configuration not stated), the “activity change, negative = cytotoxicity” value is -16.1% (inactive).

Turning to `C=CC(=O)OCC(CO)(COCC(COC(=O)C=C)(COC(=O)C=C)COC(=O)C=C)COC(=O)C=C`, the Potency was 8.6 µM (active).

Consider `CN1CCN(CCC(=O)N2c3ccccc3Sc3ccc(C(F)(F)F)cc32)CC1`, for which the Potency is 23.9 µM (active).

As to `O=C1CCCc2c1cc1ccc3cccc4ccc2c1c34`, the “activity change, negative = cytotoxicity” value is 8.03% (inactive).

As for `COc1cc(-c2ccc(N=C=O)c(OC)c2)ccc1N=C=O`, the “activity change, negative = cytotoxicity” value is -6.81% [at 35.3 µM] (inactive).

On to `Oc1c(Cl)cc(Cl)c2cccnc12`, for which the Potency is 0.952 µM (active).

As for `Nc1ccccc1O`, the “activity change, negative = cytotoxicity” value is -7.9% (inactive).

For `O=C1CCCCCN1SSN1CCCCCC1=O`, the “activity change, negative = cytotoxicity” value is -13.6% (inactive).

Consider `C=CC(=O)OCC(CO)(COC(=O)C=C)COC(=O)C=C`, for which the Potency was 13.9 µM (active) and 12.3 µM (active).

With `Oc1ccc(N=Nc2ccccc2)cc1`, the “activity change, negative = cytotoxicity” value was 6.4% (inactive).

Turning to `O=C(Nc1cccc([N+](=O)[O-])c1)c1cc2ccccc2cc1O`, the “activity change, negative = cytotoxicity” value is -20.8% (inactive).

Turning to `CN(C/C=C/C#CC(C)(C)C)Cc1cccc2ccccc12`, the Potency is 7.56 µM (active).

As to `CCCCCCCC/C=C\CCCCCCCCOCCO`, the Potency was 22.6 µM (active).

Take `CC[C@H]1O[C@]2(CC[C@@H]1C)C[C@@H]1C[C@@H](C/C=C(\C)C[C@@H](C)/C=C/C=C3\CO[C@@H]4[C@H](O)C(C)=C[C@@H](C(=O)O1)[C@]34O)O2`: the Potency is 19.3 µM (active).

As to `Cc1cc2c(cc1C(F)(F)F)N(C(=O)Nc1ccc(Oc3cccnc3C)nc1)CC2`, the “activity change, negative = cytotoxicity” value is -28.1% (inactive).

Regarding `Oc1cccc(-c2c3nc(c(-c4cccc(O)c4)c4ccc([nH]4)c(-c4cccc(O)c4)c4nc(c(-c5cccc(O)c5)c5ccc2[nH]5)CC4)C=C3)c1`, the Potency was 23.9 µM (active).

With `CC(C)(C)NC(=O)[C@@H]1C[C@@H]2CCCC[C@@H]2CN1C[C@@H](O)[C@H](Cc1ccccc1)NC(=O)[C@H](CC(N)=O)NC(=O)c1ccc2ccccc2n1`, the Potency was 24.9 µM (active).

Turning to `CCCCN(CCCC)C(=O)N(CCCC)CCCC`, the “activity change, negative = cytotoxicity” value is 0.21% (inactive).

As to `CCCCCCCCCCCC(=O)NCCCN(C)C`, the Potency is 15.5 µM (active).

`CC(NN)c1ccccc1` (configuration not stated): the activity change, negative = cytotoxicity is -0.339% [at 15.8 µM] (inactive).

Take `CCCCCCCCOC(=O)c1ccc(O)cc1`: the Potency is 43.5 µM (active) and inactive.

Consider `N/C(=N\N=C\c1ccc(Cl)cc1)N/N=C/c1ccc(Cl)cc1`, for which the Potency is 19 µM (active).

On to `COC(=O)c1cc(Cl)ccc1OC`, for which the “activity change, negative = cytotoxicity” value is 7.38% [at 35.3 µM] (inactive).

For `C=C(C)C(=O)OCC[N+](C)(C)C`, the “activity change, negative = cytotoxicity” value was -1% (inactive).

Consider `CC(C)(C)C1CCC(CC2=C(O)c3ccccc3C(=O)C2=O)CC1` (configuration not stated), for which the “activity change, negative = cytotoxicity” value was -1.18% [at 35.3 µM] (inactive).

`O=C1c2c(O)ccc(Nc3ccc(CCO)cc3)c2C(=O)c2c([N+](=O)[O-])ccc(O)c21`: the “activity change, negative = cytotoxicity” value was -6.41% (inactive).

As for `Clc1ccc2cc3ccccc3cc2c1`, the “activity change, negative = cytotoxicity” value was 10.5% (inactive).
